Assay results from PubChem BioAssay.
Calls of active or inactive are those of the source.

Tests used:
[1] = test system: Plasmodium falciparum Sir2 (PF13_0152, Sir2A); assay: pfSir2 binders on small-molecule microarrays, primary screen, biochemical, small-molecule microarray, 635 nm fluorescence (AID 1098); settings: small-molecule microarray binding, fluorescence 635 nm; higher = more signal;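 also: score merges spot fluorescence intensity with its signal-to-noise ratio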
[2] = small-molecule microarray binders of probe aDKK1, primary screen, biochemical, biotinylated probe, 635/667 nm fluorescence (AID 1099); settings: higher = more signal;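 also: score merges 667nm spot fluorescence with signal to noise across triplicate slides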
[3] = small-molecule microarray binders of probe aCHRDL2, primary screen, biochemical, biotinylated probe, 635/667 nm fluorescence (AID 1100); settings: higher = more signal
[4] = splicing luciferase reporter signal modulators, primary screen, spliceosome inhibition project, cell-based, HEK293, splice +/- reporter (AID 1101); settings: luminescence, 24 h, higher = more signal, called active from +8 up or from −8 down;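 also: HEK293 cells carrying a splicing-competent luciferase reporter gene; test concentration not given here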
[5] = molecular target: Fibroblast growth factor 10 (Homo sapiens) (UniProt O15520); assay: FGF10 binders on small-molecule microarrays, primary screen, biochemical, small-molecule microarray, 635 nm fluorescence (AID 1102); settings: FGF10 binding, fluorescence 635 nm, higher = more signal
[6] = test system: glycogen synthase kinase-3 (GSK3A per assay name; protocol says GSK3B); assay: GSK3 binders on small-molecule microarrays, primary screen, biochemical, small-molecule microarray, 635 nm fluorescence, GSK3A (AID 1103); settings: small-molecule microarray binding, fluorescence 635 nm; higher = more signal; also: the record names both GSK3A and GSK3B
[7] = molecular target: Epidermal growth factor receptor (Homo sapiens) (UniProt P00533); assay: EGFR binders on small-molecule microarrays, primary screen, biochemical, small-molecule microarray, 635 nm fluorescence (AID 1104); settings: EGFR binding, higher = more signal;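 also: score merges 667 nm emission intensity with spot signal to noise over triplicate slides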
[8] = molecular target: Follistatin-related protein 3 (Homo sapiens) (UniProt O95633); assay: FSTL3 binders on small-molecule microarrays, primary screen, biochemical, small-molecule microarray, 635 nm fluorescence (AID 1105); settings: FSTL3 binding, higher = more signal;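 also: score merges emission near 667 nm and signal to noise per printed spot across three slides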
[9] = molecular target: Dickkopf-related protein 1 (Homo sapiens) (UniProt O94907); assay: DKK1 binders on small-molecule microarrays, primary screen, biochemical, small-molecule microarray, 635 nm fluorescence scan (AID 1106); settings: DKK1 binding, higher = more signal;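 also: score merges emission near 667 nm with signal to noise over three replicate slides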
[10] = test system: Inhibin beta A chain (activin A); assay: INHBA (activin A) binders on microarrays, primary screen, biochemical, small-molecule microarray, 635 nm fluorescence scan (AID 1107); settings: small-molecule microarray binding, higher = more signal;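 also: mouse activin A protein probed at 4.33 µg/mL on printed slides; score merges bound-protein fluorescence near 667 nm with spot signal-to-noise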
[11] = test system: Human papillomavirus type 1a protein E7 (residues 44-93); assay: HPV1a E7 fragment binders on microarrays, primary screen, biochemical, small-molecule microarray, residues 44-93, 635 nm fluorescence (AID 1108); settings: small-molecule microarray binding, fluorescence 635 nm; higher = more signal;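 also: E7 fragment applied at 1 µg/mL in TBST for 1 h at 4 C; score combines spot fluorescence with its signal to noise ratio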
[12] = modulators of HCV replicon luciferase signal, primary screen, HCV replication inhibitor project, Huh7 cells, luciferase reporter (AID 1109); settings: 48 h, higher = more signal;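 also: huh7 hepatoma cells harbouring a luciferase neomycin HCV replicon reporter; luciferase luminescence as measure of HCV replicon replication; test concentration not given here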
[13] = molecular target: Left-right determination factor 2 (Homo sapiens) (UniProt O00292); assay: LEFTY2 binders on small-molecule microarrays, primary screen, biochemical, small-molecule microarray, 635 nm fluorescence scan (AID 1110); settings: LEFTY2 binding, higher = more signal
[14] = molecular target: Calmodulin-1 (Homo sapiens) (UniProt P0DP23); assay: CALM1 binders on microarrays, EGTA buffer, profiling panel, biochemical, small-molecule microarray, Cy5-labelled CALM1 (AID 1111); settings: Cy5-CALM1 binding fluorescence, higher = more signal;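 also: labelled calmodulin applied in Tris saline Tween buffer holding calcium plus EGTA and DTT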
[15] = molecular target: Calmodulin-1 (Homo sapiens) (UniProt P0DP23); assay: calcium-bound CALM1 binders on microarrays, profiling panel, artefact control for SMM control-protein annotation, biochemical, small-molecule microarray, Cy5-labelled CALM1, plus calcium (AID 1112); settings: Cy5-CALM1 binding fluorescence, higher = more signal;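 also: score merges spot fluorescence with signal to noise from triplicate slides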
[16] = small-molecule microarray binders of probe aWnt5a, primary screen, biochemical, biotinylated probe, 635/667 nm fluorescence (AID 1113); settings: higher = more signal;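 also: score merges 667 nm fluorescence intensity with signal-to-noise per printed feature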
[17] = small-molecule microarray binders of probe aShh, primary screen, biochemical, biotinylated probe, 635/667 nm fluorescence (AID 1114); settings: higher = more signal;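 also: probe is biotin-labelled aShh protein from a stem cell growth factor screen; measures binding of labelled protein to compounds printed on the slide; score merges feature fluorescence at 667 nm with signal-to-noise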
[18] = small-molecule microarray binders of probe aNog, primary screen, biochemical, biotinylated probe, 635/667 nm fluorescence (AID 1115); settings: higher = more signal;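 also: probe is biotinylated aNog protein used at 0.15 µg/mL for 1 h at 4 C; z-score combines 667 nm fluorescence of each spot with its signal to noise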
[19] = molecular target: Torsin-1A-interacting protein 1 (Homo sapiens) (UniProt Q5JTV8); assay: LAP1 binders from COS7 cell lysate, primary screen, small-molecule microarray, 635/667 nm fluorescence (AID 1116); settings: COS7-hLAP1 lysate binding, 635 nm fluorescence, higher = more signal
[20] = molecular target: Alpha-bungarotoxin (Bungarus multicinctus) (UniProt P60615); assay: alpha-bungarotoxin binders on microarray, profiling panel, artefact control for SMM control protein annotation, biochemical, small-molecule microarray, Alexa647 label, 635/667 nm fluorescence (AID 1117); settings: alpha-BTX-A647 binding fluorescence, higher = more signal
Sequence of Alpha-bungarotoxin (Bungarus multicinctus) (P60615 whole entry, looked up): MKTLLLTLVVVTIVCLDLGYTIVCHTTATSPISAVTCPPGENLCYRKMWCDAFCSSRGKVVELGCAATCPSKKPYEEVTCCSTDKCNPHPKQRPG

Sequence of Follistatin-related protein 3 (Homo sapiens) (O95633 whole entry, looked up): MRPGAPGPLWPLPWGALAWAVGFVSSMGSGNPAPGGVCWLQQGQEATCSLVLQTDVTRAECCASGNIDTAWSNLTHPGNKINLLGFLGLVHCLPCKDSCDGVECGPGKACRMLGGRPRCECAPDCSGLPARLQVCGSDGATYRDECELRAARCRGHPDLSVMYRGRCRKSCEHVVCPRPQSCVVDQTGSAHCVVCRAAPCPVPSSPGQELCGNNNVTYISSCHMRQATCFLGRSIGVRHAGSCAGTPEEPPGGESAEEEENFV
Sequence of Epidermal growth factor receptor (Homo sapiens) (P00533 whole entry, looked up): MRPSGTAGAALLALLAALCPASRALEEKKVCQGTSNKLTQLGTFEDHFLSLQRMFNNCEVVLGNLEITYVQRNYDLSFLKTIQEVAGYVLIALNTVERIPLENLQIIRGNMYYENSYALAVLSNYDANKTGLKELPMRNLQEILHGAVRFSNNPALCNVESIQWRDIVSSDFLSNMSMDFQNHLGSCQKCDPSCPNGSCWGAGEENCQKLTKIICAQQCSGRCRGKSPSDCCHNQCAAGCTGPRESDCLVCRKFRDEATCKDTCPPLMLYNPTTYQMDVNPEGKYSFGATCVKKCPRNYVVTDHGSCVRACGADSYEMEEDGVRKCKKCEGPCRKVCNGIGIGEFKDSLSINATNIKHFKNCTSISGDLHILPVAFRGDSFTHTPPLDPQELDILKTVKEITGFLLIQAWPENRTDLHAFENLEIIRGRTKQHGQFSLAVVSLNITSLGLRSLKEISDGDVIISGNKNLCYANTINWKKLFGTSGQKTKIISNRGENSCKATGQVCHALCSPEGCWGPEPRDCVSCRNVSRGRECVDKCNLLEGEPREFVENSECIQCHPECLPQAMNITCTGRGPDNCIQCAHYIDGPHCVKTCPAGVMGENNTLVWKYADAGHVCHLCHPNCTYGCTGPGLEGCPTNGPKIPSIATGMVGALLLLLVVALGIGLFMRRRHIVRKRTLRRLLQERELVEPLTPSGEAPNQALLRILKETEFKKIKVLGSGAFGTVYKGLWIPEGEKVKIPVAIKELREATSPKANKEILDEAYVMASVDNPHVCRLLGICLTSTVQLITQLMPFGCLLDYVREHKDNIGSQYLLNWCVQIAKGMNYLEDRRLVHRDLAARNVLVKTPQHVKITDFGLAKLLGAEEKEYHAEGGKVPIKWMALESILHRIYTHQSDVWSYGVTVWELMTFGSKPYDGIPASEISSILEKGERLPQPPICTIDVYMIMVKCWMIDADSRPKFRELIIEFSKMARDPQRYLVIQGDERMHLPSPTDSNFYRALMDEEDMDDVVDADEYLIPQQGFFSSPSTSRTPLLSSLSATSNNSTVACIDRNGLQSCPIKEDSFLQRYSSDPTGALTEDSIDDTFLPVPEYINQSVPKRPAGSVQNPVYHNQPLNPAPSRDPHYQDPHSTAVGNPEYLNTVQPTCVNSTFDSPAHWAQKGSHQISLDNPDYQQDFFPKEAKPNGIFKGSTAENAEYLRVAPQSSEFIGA
Sequence of Dickkopf-related protein 1 (Homo sapiens) (O94907 whole entry, looked up): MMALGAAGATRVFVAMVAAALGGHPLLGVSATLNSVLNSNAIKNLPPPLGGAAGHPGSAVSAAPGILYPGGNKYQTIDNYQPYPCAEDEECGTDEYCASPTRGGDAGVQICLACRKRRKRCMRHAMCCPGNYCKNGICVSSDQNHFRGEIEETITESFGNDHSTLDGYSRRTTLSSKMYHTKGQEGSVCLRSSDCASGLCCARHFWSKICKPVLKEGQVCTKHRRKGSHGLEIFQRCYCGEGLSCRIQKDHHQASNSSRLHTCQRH
Sequence of Torsin-1A-interacting protein 1 (Homo sapiens) (Q5JTV8 whole entry, looked up): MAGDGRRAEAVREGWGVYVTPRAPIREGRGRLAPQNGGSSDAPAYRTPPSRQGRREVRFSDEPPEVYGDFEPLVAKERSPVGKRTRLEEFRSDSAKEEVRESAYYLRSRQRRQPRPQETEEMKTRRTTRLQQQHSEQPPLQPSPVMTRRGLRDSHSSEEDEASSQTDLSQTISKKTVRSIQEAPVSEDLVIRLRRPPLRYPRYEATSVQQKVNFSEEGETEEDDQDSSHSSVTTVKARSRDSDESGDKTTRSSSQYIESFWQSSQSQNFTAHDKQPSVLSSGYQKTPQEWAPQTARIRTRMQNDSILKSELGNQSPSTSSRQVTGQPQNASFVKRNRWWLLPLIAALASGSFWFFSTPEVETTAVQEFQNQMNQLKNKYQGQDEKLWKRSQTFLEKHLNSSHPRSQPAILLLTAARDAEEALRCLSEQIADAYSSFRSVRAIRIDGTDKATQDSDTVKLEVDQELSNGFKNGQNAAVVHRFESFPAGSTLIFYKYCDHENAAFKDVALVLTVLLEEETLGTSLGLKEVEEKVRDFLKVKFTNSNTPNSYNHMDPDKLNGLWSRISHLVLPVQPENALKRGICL
Sequence of Fibroblast growth factor 10 (Homo sapiens) (O15520 whole entry, looked up): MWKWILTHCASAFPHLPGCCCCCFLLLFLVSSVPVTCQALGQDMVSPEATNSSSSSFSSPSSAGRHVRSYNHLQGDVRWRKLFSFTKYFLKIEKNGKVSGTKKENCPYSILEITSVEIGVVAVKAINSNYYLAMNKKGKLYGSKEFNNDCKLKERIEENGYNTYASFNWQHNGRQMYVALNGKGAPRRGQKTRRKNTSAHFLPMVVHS
Sequence of Left-right determination factor 2 (Homo sapiens) (O00292 whole entry, looked up): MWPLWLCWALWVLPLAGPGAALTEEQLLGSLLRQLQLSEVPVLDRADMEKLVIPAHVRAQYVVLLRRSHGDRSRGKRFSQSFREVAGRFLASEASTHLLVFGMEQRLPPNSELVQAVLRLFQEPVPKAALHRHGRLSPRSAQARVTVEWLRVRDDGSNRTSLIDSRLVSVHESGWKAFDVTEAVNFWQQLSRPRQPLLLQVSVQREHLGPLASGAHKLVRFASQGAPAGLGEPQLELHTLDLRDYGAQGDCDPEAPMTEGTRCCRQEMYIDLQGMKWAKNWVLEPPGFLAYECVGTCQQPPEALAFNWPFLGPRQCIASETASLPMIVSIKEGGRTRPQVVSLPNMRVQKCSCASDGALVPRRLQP

| SMILES | composite z-score [1] | composite z-score [2] | composite z-score [3] | z-score [4] | composite z-score [5] | composite z-score [6] | composite z-score [7] | composite z-score [8] | composite z-score [9] | composite z-score [10] | composite z-score [11] | z-score [12] | composite z-score [13] | composite z-score [14] | composite z-score [15] | composite z-score [16] | composite z-score [17] | composite z-score [18] | composite z-score [19] | composite z-score [20] |
| --- | --- | --- | --- | --- | --- | --- | --- | --- | --- | --- | --- | --- | --- | --- | --- | --- | --- | --- | --- | --- |
| COC(=O)C1=CC(CCCO)=CC(C2CC2)N(Cc2cc3c(cc2Br)OCO3)C=C1C(=O)OC (stereo not given) | 1.57 | 1.03 | 1.14 | -0.575 (inactive) | 0.0344 | 0.194 | -0.482 | 0.0154 | 0.47 | 0.945 | 1.36 | -0.164 | -0.998 | 2.27 | 0.67 | -0.0269 | 0.0141 | 0.842 | 3.07 | 1.97 |
| COCCCNC(=O)[C@@]1(Cc2ccccc2CN=[N+]=[N-])COC(c2ccc(OCCCO)cc2)=N1 | 1.59 | 1.28 | 1.39 | -0.807 (inactive) | 1.38 | 0.266 | -0.474 | -0.0087 | -1.58 | 0.731 | 0.989 | -1.97 | -0.645 | 1.78 | 0.96 | 0.299 | 0.454 | 1.75 | 2.45 | 0.911 |
| COC(=O)C(CC#Cc1ccc2c(c1)[C@]1(C(=O)N2)[C@H](c2ccccc2OCCO)N2[C@H](c3ccccc3)[C@H](c3ccccc3)OC(=O)[C@H]2[C@@H]1C(=O)N1CCCCCCC1)C(=O)OC | 2.12 | 3.07 | 1.7 | -1.09 (inactive) | 1.55 | 1.47 | 1.91 | 1.77 | 2.52 | 1.79 | 1.48 | -1.95 | 1.73 | 3.07 | 1.76 | 1.46 | 2.72 | 3.54 | 5.82 | 3.89 |
| CC(C)(C)OC(=O)CC[C@@]12N=C(c3ccc(OCCCO)cc3)O[C@@H]1c1ccccc1CN(Cc1ccccc1)C2=O | 1.39 | 0.578 | 0.505 | -0.0992 (inactive) | 1.14 | 1.19 | 0.12 | 0.459 | 0.388 | 0.682 | 0.33 | -2.92 | -0.152 | 0.927 | 0.368 | -0.0981 | 1.23 | 0.36 | 0.886 | 0.941 |
| COc1ccc([Si](C)(C)[C@@H]2[C@@H](CCn3cc(CCO)nn3)O[C@]3(C(=O)N(Cc4ccc(N5C(=O)c6cccc7cccc5c67)cc4)c4ccccc43)[C@H]2C)cc1 | 0.831 | 0.134 | 0.207 | -2.39 (inactive) | 0.266 | 0.0923 | 0.248 | 0.334 | 0.258 | 0.581 | 0.119 | -5.16 | 0.316 | 1.22 | 0.863 | -0.0459 | 0.112 | -0.284 | 0.758 | 1.6 |
| COC(=O)C(CC#Cc1ccc2c(c1)[C@]1(C(=O)N2)[C@H](C(=O)O)[C@H]2C(=O)O[C@H](c3ccccc3)[C@H](c3ccccc3)N2[C@@H]1c1ccc(OCCO)cc1)C(=O)OC | 1.53 | 0.393 | 0.799 | -1.31 (inactive) | 1.15 | 0.987 | -0.199 | 0.0514 | -0.611 | 0.117 | 0.738 | -0.555 | 0.155 | 2.16 | 0.717 | -0.0229 | 0.166 | 0.78 | 1.5 | 3.51 |
| COc1ccc([Si](C)(C)[C@H]2[C@H](CC(=O)N(CCO)Cc3ccccc3)O[C@@]3(C(=O)N(Cc4cccc(N5C(=O)COc6ccccc65)c4)c4ccccc43)[C@@H]2C)cc1 | 1.29 | -0.209 | 0.202 | -2.08 (inactive) | 0.963 | 0.183 | 0.456 | 0.628 | 0.506 | 0.702 | -0.591 | -3.88 | 0.962 | -0.13 | -0.408 | -0.203 | 0.564 | 0.389 | 0.836 | 1.57 |
| COCCCNC(=O)[C@@]1(C)c2ccccc2C(=O)N(Cc2cc(F)cc(C(F)(F)F)c2)[C@H]1c1ccc(CO)cc1 | 0.938 | 0.612 | 0.862 | -0.112 (inactive) | 0.22 | -0.611 | -1.79 | -1.69 | -2.23 | -0.39 | -0.762 | 0.67 | -1.88 | -0.416 | 0.49 | -0.178 | -0.0769 | -0.144 | 0.0999 | -1.97 |
| C=C[C@H](OC)[C@@H](OC(=O)Nc1ccc(OC)cc1)c1ccc(OC)c(O)c1 | 0.29 | -0.387 | 0.703 | -1.48 (inactive) | -0.971 | -0.761 | -1.91 | -1.18 | -1.61 | -0.385 | -1.51 | 0.369 | -1.63 | -1.07 | -0.137 | -0.202 | 0.0062 | -0.358 | -0.557 | -2.08 |
| CC(C)N1CC=CC23O[C@@H]4/C=C\CCCOC(=O)C4[C@H]2C(=O)N(CCCO)[C@@H]3C1=O (stereo not given in full) | 2.12 | -0.201 | 0.787 | 0.073 (inactive) | -0.352 | -0.762 | -1.64 | -1.07 | -1 | 0.967 | -0.0197 | -0.597 | -1.83 | -0.311 | 0.412 | -0.14 | -0.0959 | 0.0824 | -0.0239 | -2.18 |
| C=C(C1=CCN(S(=O)(=O)c2ccc(C)cc2)C1)[C@@H](OC(C)=O)[C@@H]1CCCN1S(=O)(=O)c1ccccc1[N+](=O)[O-] | 1.55 | -0.362 | -0.254 | -3.24 (inactive) | 0.0611 | -0.297 | -0.0578 | -0.114 | -0.239 | 1.2 | -0.38 | -4.62 | -0.0476 | -0.765 | -0.856 | -0.208 | 0.0469 | 0.353 | 0.156 | -1.48 |
